In PubChem BioAssay (NCI):
“And” between values parts separate entries of the source, which are not always exact repeats. Equal entries are not always repeated. This is part of a sample that, as a whole, favours compounds with a hit. Of some 83,000 tested, about 20% had one in any assay.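 Percent growth is the endpoint: 0 to 100 indicates growth inhibition (40 means 60% inhibition), 0 means no net growth, and negative values indicate cell death.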 The source made the active and inactive calls. Rule for the calls: active = growth percent below 10; inactive = the rest.

Columns and labels:
Test in all cases: NCI-60 one-dose screen, 48 h (100 = growth as untreated, 0 = no growth, -100 = all killed)
HCT-15 colon = settings: 10 µM unless noted
HT29 colon = settings: 10 µM unless noted
SNB-75 CNS = settings: 10 µM unless noted
SNB-19 CNS = settings: 10 µM unless noted
U251 CNS = settings: 10 µM unless noted
PC-3 prostate = settings: 10 µM unless noted
SK-MEL-5 melanoma = settings: 10 µM unless noted
UACC-62 melanoma = settings: 10 µM
LOX IMVI melanoma = settings: 10 µM unless noted
SK-MEL-28 melanoma = settings: 10 µM
SK-MEL-2 melanoma = settings: 10 µM unless noted
EKVX NSCLC = settings: 10 µM unless noted
UO-31 renal = settings: 10 µM unless noted
TK-10 renal = settings: 10 µM
ACHN renal = settings: 10 µM unless noted
CAKI-1 renal = settings: 10 µM unless noted
A498 renal = settings: 10 µM unless noted
CCRF-CEM leukemia = settings: 10 µM unless noted
MOLT-4 leukemia = settings: 10 µM unless noted
SR leukemia = settings: 10 µM unless noted

Measured: growth

CCC(=O)OC1CCn2c1nc1c2C(=O)C(C)=C(N2CC2)C1=O (stereo not drawn)
active: HCT-15 colon 2.82% | HT29 colon 7.71% | SNB-75 CNS -87% | SNB-19 CNS 1.12% | U251 CNS -24.2% | PC-3 prostate 8.58% | SK-MEL-5 melanoma -98% | UACC-62 melanoma -67.8% | LOX IMVI melanoma -75.7% | SK-MEL-28 melanoma -42.1% | SK-MEL-2 melanoma -43.9% | EKVX NSCLC 8.46% | UO-31 renal -9.18% | TK-10 renal -5.86% | ACHN renal -25.3% | CAKI-1 renal -8.28% | A498 renal -77.6% | SR leukemia 1.48%
inactive: CCRF-CEM leukemia 70.4% | MOLT-4 leukemia 70.5%

CC(=O)O[C@H]1C[C@@H]2OC3C=C(C)CCC3(C)[C@@]1(C)[C@@]21CO1 (stereo partly drawn)
11.2% (inactive) and -18.3% (active): SNB-75 CNS
active: HCT-15 colon -0.358% and -0.281% | HT29 colon -32.2% and -30.6% | SNB-19 CNS -0.212% and 0.0305% | U251 CNS -8.47% and -17.4% | PC-3 prostate -2.24% and -4.21% | SK-MEL-5 melanoma -47.8% and -66.8% | UACC-62 melanoma -16.6% and -10.1% | LOX IMVI melanoma -58.9% and -21.5% | SK-MEL-28 melanoma -24.3% and -29.8% | SK-MEL-2 melanoma -72.2% and -53.9% | EKVX NSCLC -13.7% and -15.6% | UO-31 renal -5.32% and -11.9% | TK-10 renal -18.9% and -20.4% | ACHN renal -34.8% and -29.9% | CAKI-1 renal -16.9% and -24.9% | A498 renal -38.7% | CCRF-CEM leukemia 2.26% | MOLT-4 leukemia -15.6% and -30.2% | SR leukemia -17.5%

CO[C@H](/C(C)=C/C=C/C(C)=C/c1coc(C)n1)[C@H](C)[C@H]1C[C@@H](O)[C@@]2(C)O[C@H]2/C=C/[C@@H](C)[C@@H]2C[C@@H](CC(=O)O2)C[C@H]2O[C@@H]2C(=O)O1
active: HCT-15 colon -31% | HT29 colon -23.2% | SNB-75 CNS -46.7% | U251 CNS 3.46% | PC-3 prostate -14.4% | SK-MEL-5 melanoma -18.7% | UACC-62 melanoma 8.74% | ACHN renal -10.3% | CCRF-CEM leukemia -3.89% | MOLT-4 leukemia 9.7% | SR leukemia -4.11%
inactive: SNB-19 CNS 21.2% | LOX IMVI melanoma 13.1% | SK-MEL-2 melanoma 51.4% | EKVX NSCLC 39.6% | UO-31 renal 20.7% | TK-10 renal 37.2% | CAKI-1 renal 15% | A498 renal 26.1%

O=C1c2ccccc2C(=O)C(Cl)C1Cl (stereo not drawn)
inactive: HT29 colon 96.8% | SNB-75 CNS 54% | SNB-19 CNS 69.5% | U251 CNS 83% | PC-3 prostate 71.8% | SK-MEL-5 melanoma 86.3% | UACC-62 melanoma 70.9% | SK-MEL-28 melanoma 87.9% | SK-MEL-2 melanoma 111% | CAKI-1 renal 64.5% | A498 renal 133% | SR leukemia 35.6%
active: HCT-15 colon -86.6% | EKVX NSCLC -79.6% | UO-31 renal -98.5% | TK-10 renal -97.4% | ACHN renal -100% | CCRF-CEM leukemia -20.8% | MOLT-4 leukemia -8.44%
